Nrf2 activator = qHTS of Nrf2 Activators; AREc32 ARE-luciferase reporter (MCF7-derived line), luminescence, 24 h; Potency, µM (highest dose often 46.1 µM), actives largely listed as activators; 410,000 compounds, 0.31% hits; AID 624171, 2012; further: nearly all actives have a fitted effect of over 65% in size
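AREc32_Fluc, 1000 cells/well, OPTI-MEM + 5% FBS, o/n 37 deg C 5% CO2; 23 nL cpd by pin tool, 24 hr; Steady-Glo 30 min RT, luminescence.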
A549 tox = Nrf2 qHTS screen for inhibitors: counterscreen for cytotoxicity; Potency, µM (doses to about 46 µM), most hits filed as inhibitors; AID 504648, 2011; A549 ARE-Fluc cells, CellTiter-Fluor viability, 18-24 h; 390,000 compounds, 0.16% hits
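A549 ARE-Fluc cells in 5% FBS OPTI-MEM, 5000 cells/well, rested 2 h then exposed to compounds in concentration-response for 18-24 h at 37 °C. Viability by CellTiter-Fluor fluorescence (Ex 405/Em 525) after 30 min; luciferase luminescence (BugLite, 15 min, RT) read afterwards.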
IL2 activator = qHTS of IL-2 Activators; IL-2 activation reporter assay, cell-based qHTS; stimulated with anti-CD3/CD4/CD28 beads; in transgenic mouse T cells; activation, % (series mostly up to about 46 µM); 360,000 compounds, 0.065% hits; in the data active means activation above about 50%; inconclusive means mostly about 30% to 49%
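Unstimulated transgenic mouse T cells; 60-min compound exposure; bead-based TCR/CD4/CD28 stimulation; 18 h culture, 37 degrees C; dual fluorescence (EGFP, DsRed) plate cytometry.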
Nrf2 inh = Nrf2 qHTS screen for inhibitors; A549 ARE-Fluc reporter, luciferase luminescence, 18-24 h; Potency, µM (doses to about 46 µM), actives largely listed as inhibitors; 360,000 compounds, 2.1% hits; further: nearly all actives have a fitted effect of over 60% in size
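Two sequential reads on A549 ARE_Fluc cells exposed to compound for 18-24 h: a CellTiter-Fluor fluorescence read for viability, then a luciferase luminescence read for Nrf2/ARE activity.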
Large screens that a line does not name were inactive; ! = not confirmed by another sample. Compounds with a hit are over-represented: about 2.3% of the library has one in this group of screens. Unless noted, the call rests on the fitted dose curve; in most records, active means well fitted curve in the direction sought with a large enough effect; inconclusive means small, poorly fitted or top-dose-only effect, or another doubt; inactive means no such curve, though single readings can be large; an effect the other way counts as inactive or inconclusive.

O=C1COc2ccc(S(=O)(=O)CCC(=O)N3CCN(c4cccc(Cl)c4)CC3)cc2N1	Nrf2 inh inconclusive
O=C(CNc1cccc([N+](=O)[O-])c1)N/N=C/c1ccc([N+](=O)[O-])o1	none
Cc1ccc(-c2csc(N3CCC(NS(=O)(=O)c4ccc5c(c4)OCCO5)CC3)n2)cc1	A549 tox inconclusive, Nrf2 inh 15µM
NC(=O)CSc1ncc2c(n1)-c1ccccc1N(Cc1ccc(Cl)cc1)S2(=O)=O	none (no result: IL2 activator)
CCOC(=O)c1cnc2ccc(C(=O)OC)cc2c1Nc1ccccc1CC	Nrf2 inh inconclusive (no result: IL2 activator)
CN1/C(=C/C=C(C#N)C#N)C(C)(C)c2ccccc21	IL2 activator 115
N/C(=N\OC(=O)/C=C/c1ccccc1Cl)c1cccnc1	Nrf2 activator 15.8µM, Nrf2 inh inconclusive
COc1ccc(CNc2ncnc3sccc23)cc1OC	Nrf2 inh 10µM
CCCC1=Nc2cc(C(=O)NC3CCCCC3)ccc2Sc2ccc(C)cc21	A549 tox inconclusive (no result: IL2 activator, Nrf2 inh)
O=C(Nc1cccc2nsnc12)c1ccc(F)cc1	Nrf2 activator 11µM, Nrf2 inh inconclusive
Cc1cccc(N2CCN(C(=O)Cn3ncc4c3-c3cc(C)ccc3OC4)CC2C)c1 (configuration not stated)	none (no result: IL2 activator)
CCC1CN(C(=O)N2CCC(C(=O)NCCc3ccc(Cl)cc3)CC2)c2ccccc2O1 (configuration not stated)	none (no result: IL2 activator)
COc1ccc(S(=O)(=O)N(Cc2nc(-c3cccc(C)c3)no2)C2CCCCC2)cc1	none (no result: IL2 activator)
CSc1nccc(-c2cc(Cl)sc2Cl)n1	Nrf2 activator 11µM (no result: Nrf2 inh)
CCOC(=O)c1sc(N2C(=O)C(O)=C(C(=O)c3ccc(C)o3)C2c2cccc([N+](=O)[O-])c2)nc1C (configuration not stated)	A549 tox inconclusive, Nrf2 inh 23.1µM
Nc1ccccc1SC(CC(=O)c1ccccc1)c1cccc([N+](=O)[O-])c1 (configuration not stated)	Nrf2 activator 5µM (no result: A549 tox, Nrf2 inh)
Cc1c(C(C)C)c(=O)n(-c2ccc(S(=O)(=O)NC(C)C)cc2)n1C	Nrf2 inh 18µM
CC(Cc1ccccc1)=NNc1ccc([N+](=O)[O-])cc1[N+](=O)[O-]	A549 tox inconclusive, Nrf2 inh 23µM
COc1ccc(OC)c(C(=O)CC2OC(=O)c3ccccc32)c1 (configuration not stated)	Nrf2 activator 13µM
C=CCN(Cc1ccc(OC)c(OC)c1)C(=O)c1cc2cc(F)ccc2[nH]1	A549 tox inconclusive, Nrf2 inh 23µM
CC1(C)CC(NNCCC#N)=CC(=[N+]2CCCC2)C1	none
CSC1=NC(C)(C)C=C(/C=C/c2ccc(Cl)cc2)N1	Nrf2 activator 5.6µM
O=S(=O)(c1ccc2c(c1)OCCO2)N1CCN(S(=O)(=O)c2cccc(Cl)c2F)CC1	none (no result: Nrf2 activator, IL2 activator)
COc1ccccc1NC(=S)NCc1ccccc1Cl	none
CN1CCC2(CC1)C1CN(C)CC=C1C(C#N)=C(N)C2(C#N)C#N (configuration not stated)	A549 tox 16µM!
CC(=O)Nc1ccc(NC(=O)c2ccc(OCc3c(C)noc3C)cc2)cc1	none
CCOc1cccc(C2C=C(c3ccc4c(c3)OCO4)NC(c3cccc(Br)c3)N2)c1O (configuration not stated)	none (no result: Nrf2 activator, IL2 activator)
CCOC(=O)c1sc(N2C(=O)C(O)=C(C(=O)c3ccc(C)o3)C2c2ccc(OC)c(OC)c2)nc1C (configuration not stated)	A549 tox inconclusive, Nrf2 inh inconclusive
C=C(C)Cn1c(=O)c2c(nc3n2CCN3c2cc(C)cc(C)c2)n(C)c1=O	Nrf2 inh inconclusive (no result: IL2 activator)
O=C(CSc1ccc(Cl)cc1)N1CCN(c2ncc(C(F)(F)F)cc2Cl)CC1	Nrf2 inh 21µM
O=c1cc(-c2ccc(F)cc2)oc2ccccc12	Nrf2 activator 11.2µM
Cc1ccccc1-c1cc(=O)c2ccccc2o1	none
Cc1ccc(N2CCn3c2nc2c3c(=O)n(CCCc3ccccc3)c(=O)n2C)cc1C	none (no result: IL2 activator)
Cc1c(N2C(=O)/C(=C\c3ccc(N(C)C)cc3)N(C)C2=S)c(=O)n(-c2ccccc2)n1C	A549 tox 15µM
O=C(c1cc([N+](=O)[O-])ccc1Cl)N1CCN(c2ccc([N+](=O)[O-])cc2)CC1	A549 tox inconclusive, Nrf2 inh 20.6µM
Cc1ccc(-c2nc3ccccn3c2Nc2ccccc2C)o1	Nrf2 inh inconclusive (no result: Nrf2 activator, IL2 activator)
COc1ccc(CN2CCN(C(=O)c3ccc(S(=O)(=O)N4CCCCCC4)cc3)CC2)cc1F	Nrf2 inh 9.2µM
Cc1nn2c(-c3ccccc3)nnc2c2ccccc12	Nrf2 activator 3.98µM, Nrf2 inh inconclusive
Cc1ccccc1C(=O)Nc1scc(-c2ccc(Br)cc2)c1C(=O)O	Nrf2 inh 8.2µM
CCOc1ccc(CNC(=O)c2cnc3sc(N4CCC(C)CC4)nn3c2=O)cc1OC	Nrf2 inh inconclusive (no result: IL2 activator)
CCc1cccc(OCC(=O)Nc2ccc(C)c(S(=O)(=O)N3CCCCCC3)c2)c1	Nrf2 inh inconclusive
CCOC(=O)C1(CCOc2ccccc2)CCN(Cc2cccc3nonc23)CC1	Nrf2 inh 21µM
Cn1c(=O)cc(SCC(=O)NCCc2ccc(Cl)cc2)c2cc(Cl)ccc21	none (no result: IL2 activator)
COc1cc2ncnc(NCc3cccs3)c2cc1OC	none
Cn1c(SCc2ccc(C#N)cc2)nnc1-c1ccncc1	none
COc1cccc(CN(C(=O)Cc2c[nH]c3ccccc23)C(C(=O)NC2CCCCC2)c2ccc(C)o2)c1 (configuration not stated)	A549 tox inconclusive, Nrf2 inh 21µM
CCC1CN(C(=O)NCc2ccccc2)c2cc(C)ccc2O1 (configuration not stated)	A549 tox inconclusive, Nrf2 inh inconclusive
CCC(=O)Nc1ccc(C(=O)Cn2ncc(Cl)c(Cl)c2=O)cc1	Nrf2 activator 6.3µM
Cc1cc(C)n(-c2nc3cc(Cl)c(Cl)cc3nc2Nc2ccc(F)cc2C)n1	none (no result: IL2 activator)
COc1ccc(-c2nn3c(-c4cc(-c5ccccc5)n[nH]4)nnc3s2)cc1OC	none (no result: Nrf2 activator, IL2 activator)
Cc1cc(C)nc(OC(C(=O)O)C(OCCc2ccccc2)(c2ccc(F)cc2)c2ccc(F)cc2)n1 (configuration not stated)	Nrf2 inh inconclusive
CC(C)CCNC(=S)Nc1ccc([N+](=O)[O-])cc1	A549 tox inconclusive, Nrf2 inh inconclusive
CCc1ccc(/C=C/C(=O)c2cc(Br)ccc(=O)c2O)cc1	Nrf2 activator inconclusive, A549 tox inconclusive, Nrf2 inh 7.3µM
